“And” between values parts separate entries of the source, which are not always exact repeats. Equal entries are not always repeated. Results filed as inconclusive are left out. A structure can be active in one record and inactive in another. The source made the active and inactive calls. Unless noted, the call rests on the fitted dose curve; in most records, active means well fitted curve in the direction sought with a large enough effect in the repeat runs; inconclusive means weak or mixed curves; inactive means no such curve, though single readings can be large; an effect the other way counts as inactive or inconclusive.
Key:
[1] = qHTS assay to identify small molecule agonists of the androgen receptor (AR) signaling pathway in the presence of an antagonist - cell viability counter screen (AID 1259379);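 further: MDA-kb2 human breast cancer cells carrying an MMTV luciferase reporter; series mostly up to about 92 µM; nearly all actives have a fitted effect of over 25% in size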
How it was run: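 Viability counter screen: CellTiter-Fluor fluorescence, measured in the same wells as the luciferase read-out. MDA-kb2 cells, 3,000/well, with nilutamide at 3.0uM final and compounds at 15 concentrations, 16 hr at 37C, 0% CO2.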

[2] = qHTS assay to identify small molecule agonists of the estrogen receptor beta (ER-beta) signaling pathway - cell viability counter screen (AID 1259380); further: nearly all actives have a fitted effect of over 30% in size; further: potency means the concentration at half of the fitted maximal effect
How it was run: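 Luminescence read-out (CellTiter-Glo, 30 min, room temp) taken in the same wells as the beta-lactamase reporter assay; ER-beta-UAS-bla HEK293T cells exposed to DMSO-dissolved compounds for 16 hr at 37C in 2% charcoal-stripped FBS medium.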

[3] = qHTS assay to identify small molecule antagonists of the estrogen receptor beta (ER-beta) signaling pathway - cell viability counter screen (AID 1259382);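 further: HEK293T cells carrying ER-beta-UAS-bla reporter stimulated with estradiol; series mostly up to about 92 µM; nearly all actives have a fitted effect of over 55% in size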
How it was run: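 Luminescent ATP read-out (CellTiter-Glo, 30 min, RT) taken in the same wells as the bla reporter assay. HEK293T ER-beta-UAS-bla cells in 2% charcoal-stripped FBS were exposed to compounds with 1nM E2 for 16 hr at 37C.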

[4] = target: Estrogen receptor (Homo sapiens) (UniProt P03372); assay: qHTS assay to identify small molecule agonists of the estrogen receptor alpha (ER-alpha) signaling pathway in the presence of an antagonist (AID 1259383; calls by dose curve; further: top concentration of the series differs between compounds; nearly all actives have a fitted effect of over 15% in size)
How it was run: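 Luciferase luminescence (ONE-Glo, 30min at room temperature) measured in VM7Luc4E2 cells after 22hr compound exposure at 15 concentrations, with 10.0nM ICI-182,780 final present; cells express endogenous ER-alpha and carry four EREs upstream of luciferase.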

[5] = qHTS assay to identify small molecule agonists or antagonists of the thyroid stimulating hormone receptor (TSHR) signaling pathway - wild type cell line counter screen (AID 1259384; calls by dose curve)
How it was run: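 Wild-type Hek293 cells, 800/well, 18 h at 37C, then compound with Ro20-1724 for 30 min RT. cAMP by HTRF (cAMP-d2/anti-cAMP cryptate), 1 h RT, fluorescence read. 15 concentrations, triplicates.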

[6] = target: Thyrotropin receptor (Homo sapiens) (UniProt P16473); assay: qHTS assay to identify small molecule antagonists of the thyroid stimulating hormone receptor (TSHR) signaling pathway (AID 1259385; calls by dose curve; further: nearly all actives have a fitted effect of over 20% in size; further: potency means the concentration at half of the fitted maximal effect)
How it was run: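 TSHR-HEK293 cells (800/well) plated 18 h, then compounds with Ro20-1724 and TSH at 1.5 ng/mL final, 30 min at room temperature. cAMP quantified by HTRF (cAMP-d2/anti-cAMP-cryptate, 1 h); 15 concentrations in triplicate.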

[7] = qHTS assay to identify small molecule agonists of the estrogen receptor alpha (ER-alpha) signaling pathway in the presence of an antagonist - cell viability counter screen (AID 1259386);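 further: series mostly up to about 92 µM; cells exposed to compounds for 22 h at 37 °C before the viability read; nearly all actives have a fitted effect of over 30% in size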
How it was run: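 Read-out: CellTiter-Fluor fluorescence after 1hr reagent incubation, measured in the same wells as the luciferase readout. VM7Luc4E2 cells were exposed to 15 compound concentrations with 10.0nM ICI-182,780 for 22hr at 37C.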

[8] = target: Progesterone receptor (Homo sapiens) (UniProt P06401); assay: qHTS assay to identify small molecule agonists of the progesterone receptor (PR) signaling pathway (AID 1346784; calls by dose curve; further: nearly all actives have a fitted effect of over 30% in size)
How it was run: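 Beta-lactamase reporter read-out: after 16 hr compound treatment at 37C and a further 2 hr at room temperature with LiveBLAzer B/G FRET substrate, fluorescence was measured in PR-UAS-bla HEK 293T cells grown in 2% charcoal-stripped serum.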

[9] = target: Progesterone receptor (Homo sapiens) (UniProt P06401); assay: qHTS assay to identify small molecule antagonists of the progesterone receptor (PR) signaling pathway (AID 1346795; active means well fitted inhibition curve with a large enough effect in the signal ratio in the repeat runs, not every such curve was filed as active; the % refers to the signal ratio; further: potency means the concentration at half of the fitted maximal effect)
How it was run: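 Read-out is fluorescence from the LiveBLAzer B/G FRET substrate, cleaved by a UAS-controlled beta-lactamase in PR-UAS-bla HEK293T cells after 16 hr exposure to compound plus 1 nM promegestone (final), followed by 2 hr at room temperature.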

[10] = qHTS assay to identify small molecule antagonists of the progesterone receptor (PR) signaling pathway - cell viability counter screen (AID 1346798);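 further: HEK293T PR-UAS-bla cells stimulated with the agonist R5020; series mostly up to about 92 µM; nearly all actives have a fitted effect of over 50% in size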
How it was run: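 HEK293T PR-UAS-bla, 2% charcoal-stripped FBS; 4 hr pre-plate; cpd + R5020, 16 h 37C; LiveBLAzer read first; then CellTiter-Glo 30 min RT, luminescence.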

[11] = qHTS assay to identify small molecule agonists of the progesterone receptor (PR) signaling pathway - cell viability counter screen (AID 1346799; calls by dose curve; further: nearly all actives have a fitted effect of over 45% in size; further: potency means the concentration at half of the fitted maximal effect)
How it was run: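 Luminescence from CellTiter-Glo, added after the beta-lactamase FRET read in the same wells, gave cytotoxicity in PR-UAS-bla HEK293T cells treated with compounds for 16 hr at 37C.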

[12] = qHTS assay to identify small molecule antagonists of the TGF-beta/Smad signaling pathway - cell viability counter screen (AID 1346824); further: nearly all actives have a fitted effect of over 50% in size
How it was run: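 SBE-bla HEK 293T cells, incubated overnight, then compound plus 0.25 ng/mL TGF-beta1 (stock added) for 5 hr at 37 C. Viability was read in the same wells by CellTiter-Glo luminescence after 30 min at room temperature.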

[13] = qHTS assay to identify small molecule agonists of the TGF-beta/Smad signaling pathway - cell viability counter screen (AID 1346829); further: top concentration of the series differs between compounds; nearly all actives have a fitted effect of over 45% in size
How it was run: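 HEK 293T SBE-bla line, 5 hr compound exposure at 37 C, multiplexed CellTiter-Glo viability read by luminescence.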

[14] = qHTS assay to identify small molecule agonists of the TGF-beta/Smad signaling pathway (AID 1346859; active means well fitted activation curve with a large enough effect in the signal ratio in the repeat runs, not every such curve was filed as active; the % refers to the signal ratio; further: potency means the concentration at half of the fitted maximal effect; on activation: series mostly up to about 77 µM)
How it was run: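 SBE-bla HEK 293T, 4,000 cells/well, plated o/n; cpd in DMSO, 5 hr, 37 C/5% CO2; B/G FRET substrate 2 hr RT; ex 405, em 460/530 nm.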

[15] = target: Thyrotropin-releasing hormone receptor (Homo sapiens) (UniProt P34981); assay: qHTS assay to identify small molecule antagonists of the thyrotropin-releasing hormone receptor (TRHR) signaling pathway (AID 1346877; active means well fitted inhibition curve with a large enough effect in the repeat runs, not every such curve was filed as active; further: series mostly up to about 51 µM)
How it was run: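 HEK293/TRHR cells, 18 h, 37 °C; Ca2+ dye 2 h; cpd 5 min RT; TRH 1 nM final; fluorescence read 3 min, 1 s intervals; 15 concs, triplicate.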

[16] = target: Thyrotropin-releasing hormone receptor (Homo sapiens) (UniProt P34981); assay: qHTS assay to identify small molecule agonists of the thyrotropin-releasing hormone receptor (TRHR) signaling pathway (AID 1346891; calls by dose curve; further: potency means the concentration at half of the fitted maximal effect; on activation: series mostly up to about 58 µM)
How it was run: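 Intracellular calcium rise, read as fluorescence every second for 3 min, served as the agonist signal in dye-loaded HEK293 cells expressing TRHR; each compound ran at 15 concentrations in triplicate.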

[17] = Human pregnane X receptor (PXR) small molecule agonists, qHTS cell viability counter screen (AID 1346977); further: nearly all actives have a fitted effect of over 50% in size; further: potency means the concentration at half of the fitted maximal effect
How it was run: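 PXR-Luc HepG2, 2,000 cells/well, 5% charcoal-stripped FBS; 5hr settle; cpd 24hr, 37C/5% CO2; CellTiter-Fluor at 23hr, read 1hr later (fluorescence).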

[18] = Caspase-3/7 induction in HepG2 cells by small molecules, qHTS assay (AID 1346978); further: nearly all actives have a fitted effect of over 15% in size
How it was run: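 Wild-type HepG2 cells, 2,000/well, settled 5 hr at 37 C and 5% CO2, then compound-treated for 17 hr; caspase-3/7 activity read by luminescent Caspase-Glo 3/7 after 30 min at room temperature.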

[19] = Caspase-3/7 induction in CHO-K1 cells by small molecules, qHTS cell viability counter screen (AID 1346979); further: nearly all actives have a fitted effect of over 35% in size; further: potency means the concentration at half of the fitted maximal effect
How it was run: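 Cells (CHO-K1, wild type) are plated at 1,500 per well and incubated 5hr. Test compounds in DMSO are then pinned in, followed by 16hr at 37C and 5% CO2. Viability is read by CellTiter-Fluor fluorescence after 1hr.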

[20] = target: Androgen receptor (Homo sapiens) (UniProt P10275); assay: qHTS assay to identify small molecule agonists of the androgen receptor (AR) signaling pathway in the presence of an antagonist (AID 1259381; calls by dose curve; further: nearly all actives have a fitted effect of over 15% in size)
How it was run: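 Luciferase read-out (ONE-Glo, 30min room temperature) in MDA-kb2 MMTV-reporter cells; agonist mode run in presence of AR antagonist nilutamide, 3.0uM final. Compounds tested as 15-point series, 16hr exposure at 37C, 0% CO2.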

Measured: Potency

Chain of Progesterone receptor (Homo sapiens) (P06401 whole entry, looked up): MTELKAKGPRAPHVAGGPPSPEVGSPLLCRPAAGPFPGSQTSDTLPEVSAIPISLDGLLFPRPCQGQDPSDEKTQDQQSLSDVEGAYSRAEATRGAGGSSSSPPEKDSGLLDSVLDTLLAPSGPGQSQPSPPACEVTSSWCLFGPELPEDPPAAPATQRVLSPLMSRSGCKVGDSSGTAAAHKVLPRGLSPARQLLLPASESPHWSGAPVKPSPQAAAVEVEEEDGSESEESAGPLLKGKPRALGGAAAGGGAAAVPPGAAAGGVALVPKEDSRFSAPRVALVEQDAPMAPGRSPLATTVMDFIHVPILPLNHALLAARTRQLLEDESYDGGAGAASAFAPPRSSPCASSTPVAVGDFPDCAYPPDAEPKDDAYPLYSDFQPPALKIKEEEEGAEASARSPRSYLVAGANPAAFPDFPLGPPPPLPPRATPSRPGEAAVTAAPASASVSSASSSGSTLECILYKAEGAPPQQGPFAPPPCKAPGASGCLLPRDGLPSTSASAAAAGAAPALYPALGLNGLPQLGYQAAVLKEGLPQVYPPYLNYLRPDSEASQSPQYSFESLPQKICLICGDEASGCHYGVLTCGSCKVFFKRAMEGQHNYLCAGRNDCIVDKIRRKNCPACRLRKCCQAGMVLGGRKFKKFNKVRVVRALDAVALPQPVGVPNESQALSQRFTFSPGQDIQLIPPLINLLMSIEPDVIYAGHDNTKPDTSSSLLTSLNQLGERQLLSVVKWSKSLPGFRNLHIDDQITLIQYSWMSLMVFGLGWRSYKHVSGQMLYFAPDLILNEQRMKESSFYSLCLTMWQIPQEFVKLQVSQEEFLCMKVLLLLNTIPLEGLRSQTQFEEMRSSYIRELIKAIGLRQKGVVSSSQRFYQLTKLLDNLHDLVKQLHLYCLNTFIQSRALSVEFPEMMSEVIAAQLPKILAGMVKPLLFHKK
Chain of Thyrotropin-releasing hormone receptor (Homo sapiens) (P34981 whole entry, looked up): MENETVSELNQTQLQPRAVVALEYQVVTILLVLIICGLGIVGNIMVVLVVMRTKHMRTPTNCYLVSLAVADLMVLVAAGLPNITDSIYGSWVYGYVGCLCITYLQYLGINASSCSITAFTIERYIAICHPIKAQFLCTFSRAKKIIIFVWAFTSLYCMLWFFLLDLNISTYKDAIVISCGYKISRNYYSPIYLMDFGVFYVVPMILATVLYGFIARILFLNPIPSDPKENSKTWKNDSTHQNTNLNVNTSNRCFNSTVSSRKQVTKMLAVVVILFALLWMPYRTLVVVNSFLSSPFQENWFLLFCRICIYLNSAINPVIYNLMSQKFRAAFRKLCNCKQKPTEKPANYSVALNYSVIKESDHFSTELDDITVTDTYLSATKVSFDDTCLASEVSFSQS
Chain of Androgen receptor (Homo sapiens) (P10275 whole entry, looked up): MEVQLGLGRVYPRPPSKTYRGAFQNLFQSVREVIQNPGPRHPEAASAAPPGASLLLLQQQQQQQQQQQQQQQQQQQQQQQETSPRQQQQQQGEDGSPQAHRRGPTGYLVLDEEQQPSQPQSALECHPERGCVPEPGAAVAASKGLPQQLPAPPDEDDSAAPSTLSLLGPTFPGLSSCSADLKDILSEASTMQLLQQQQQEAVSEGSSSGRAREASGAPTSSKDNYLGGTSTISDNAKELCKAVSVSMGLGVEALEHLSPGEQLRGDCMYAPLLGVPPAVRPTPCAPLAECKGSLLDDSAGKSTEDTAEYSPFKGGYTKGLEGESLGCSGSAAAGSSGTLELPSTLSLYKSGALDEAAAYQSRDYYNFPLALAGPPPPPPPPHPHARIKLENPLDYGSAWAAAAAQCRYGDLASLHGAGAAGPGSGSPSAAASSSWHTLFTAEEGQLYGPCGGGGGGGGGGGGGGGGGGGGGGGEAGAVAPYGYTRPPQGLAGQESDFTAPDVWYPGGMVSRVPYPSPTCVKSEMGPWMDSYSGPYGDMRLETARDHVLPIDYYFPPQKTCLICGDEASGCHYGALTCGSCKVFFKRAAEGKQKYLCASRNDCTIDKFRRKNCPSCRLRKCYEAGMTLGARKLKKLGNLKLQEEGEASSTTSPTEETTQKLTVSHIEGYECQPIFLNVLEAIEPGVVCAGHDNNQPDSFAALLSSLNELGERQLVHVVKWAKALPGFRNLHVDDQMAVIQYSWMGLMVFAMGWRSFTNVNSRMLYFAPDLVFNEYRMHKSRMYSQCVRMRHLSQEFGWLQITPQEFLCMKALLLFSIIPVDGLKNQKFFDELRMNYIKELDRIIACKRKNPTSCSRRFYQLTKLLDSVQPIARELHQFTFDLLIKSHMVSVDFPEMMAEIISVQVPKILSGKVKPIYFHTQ
Chain of Thyrotropin receptor (Homo sapiens) (P16473 whole entry, looked up): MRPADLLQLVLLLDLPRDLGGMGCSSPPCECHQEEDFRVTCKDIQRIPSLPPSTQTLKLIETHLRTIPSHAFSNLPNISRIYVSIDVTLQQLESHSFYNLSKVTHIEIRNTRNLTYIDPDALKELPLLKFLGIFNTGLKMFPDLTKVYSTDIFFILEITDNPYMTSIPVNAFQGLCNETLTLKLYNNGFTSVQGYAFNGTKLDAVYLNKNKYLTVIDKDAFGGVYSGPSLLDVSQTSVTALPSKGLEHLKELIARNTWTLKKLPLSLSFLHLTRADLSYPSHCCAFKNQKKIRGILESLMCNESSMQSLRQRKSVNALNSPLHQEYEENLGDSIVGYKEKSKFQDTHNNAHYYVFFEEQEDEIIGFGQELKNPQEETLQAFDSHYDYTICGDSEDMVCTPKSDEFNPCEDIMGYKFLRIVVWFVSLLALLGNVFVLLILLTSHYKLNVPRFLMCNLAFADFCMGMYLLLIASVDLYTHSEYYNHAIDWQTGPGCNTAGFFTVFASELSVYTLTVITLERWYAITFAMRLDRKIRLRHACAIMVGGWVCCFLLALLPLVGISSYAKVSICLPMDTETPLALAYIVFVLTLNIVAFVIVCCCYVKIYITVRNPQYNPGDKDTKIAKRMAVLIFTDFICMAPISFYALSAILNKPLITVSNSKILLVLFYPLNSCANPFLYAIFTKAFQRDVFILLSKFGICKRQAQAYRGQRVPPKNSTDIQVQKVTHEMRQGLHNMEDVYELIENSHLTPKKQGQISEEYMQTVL
Chain of Estrogen receptor (Homo sapiens) (P03372 whole entry, looked up): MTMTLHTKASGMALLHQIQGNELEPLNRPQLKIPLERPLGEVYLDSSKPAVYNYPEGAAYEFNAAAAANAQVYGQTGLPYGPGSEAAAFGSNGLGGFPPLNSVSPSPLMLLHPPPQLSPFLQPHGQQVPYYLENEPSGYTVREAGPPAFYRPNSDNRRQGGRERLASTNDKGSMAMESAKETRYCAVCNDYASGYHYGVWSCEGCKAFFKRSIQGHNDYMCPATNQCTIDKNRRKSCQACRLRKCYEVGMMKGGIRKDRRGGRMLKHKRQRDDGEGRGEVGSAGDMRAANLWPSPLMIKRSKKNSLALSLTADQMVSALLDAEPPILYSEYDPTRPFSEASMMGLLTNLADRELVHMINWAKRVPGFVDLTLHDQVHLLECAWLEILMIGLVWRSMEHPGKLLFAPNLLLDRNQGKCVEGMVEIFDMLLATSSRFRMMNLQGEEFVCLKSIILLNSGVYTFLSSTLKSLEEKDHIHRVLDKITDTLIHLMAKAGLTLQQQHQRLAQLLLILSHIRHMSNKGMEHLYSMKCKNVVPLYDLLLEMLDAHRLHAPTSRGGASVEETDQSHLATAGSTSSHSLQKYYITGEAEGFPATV

C#CCN(C)[C@H](C)Cc1ccccc1
not listed: [20]
inactive: all other assays above

COCCl
39.8 µM (active) and inactive: [17]
20.1 µM (active) and inactive: [19]
not listed: [4] | [15] | [16]
inactive: all other assays above

C1CN2CCN1CC2
inactive and 34.7 µM (active): [16]
not listed: [20]
inactive: all other assays above

O=c1[nH]c(=O)[nH]c(=O)[nH]1
not listed: [4]
inactive: all other assays above

CC(Br)C(=O)O (stereo not given)
not listed: [9] | [20]
inactive: all other assays above

CC(C)OC(=O)Nc1cccc(Cl)c1
not listed: [9] | [15] | [20]
inactive: all other assays above

CCOP(OCC)OCC
not listed: [5] | [6] | [20]
inactive: all other assays above

c1ccc(OP(Oc2ccccc2)Oc2ccccc2)cc1
not listed: [9] | [15] | [20]
inactive: all other assays above

CCNc1nc(NC(C)(C)C)nc(SC)n1
active: [9] 47.9 µM
not listed: [10] | [20]
inactive: all other assays above

CCCCCOC(=O)c1ccccc1C(=O)OCCCCC
not listed: [9] | [15] | [20]
inactive: all other assays above

COC(=O)NC(=S)Nc1ccccc1NC(=S)NC(=O)OC
not listed: [9] | [15] | [20]
inactive: all other assays above

Nc1ccccc1C(=O)O
not listed: [9] | [20]
inactive: all other assays above

O=C1CCCN1
55.5 µM (active) and inactive: [14]
not listed: [15] | [16] | [20]
inactive: all other assays above

O=[N+]([O-])c1ccccc1
not listed: [9] | [20]
inactive: all other assays above

CCCCOC(=O)c1ccccc1C(=O)OCCCC
not listed: [9] | [15] | [16] | [20]
inactive: all other assays above

COC(=O)c1ccccc1C(=O)OC
not listed: [9] | [15] | [16] | [20]
inactive: all other assays above

CC(C)N1C(=O)c2ccccc2NS1(=O)=O
not listed: [15] | [16] | [20]
inactive: all other assays above

C=CC(N)=O
not listed: [8] | [9] | [15] | [20]
inactive: all other assays above

CCOC(=O)c1ccccc1C(=O)OCC
not listed: [9] | [15] | [20]
inactive: all other assays above

O=Cc1cccc(Oc2ccccc2)c1
not listed: [9] | [15] | [16] | [20]
inactive: all other assays above

CC(C)OC(=O)Nc1ccccc1
not listed: [9] | [20]
inactive: all other assays above

COC(=O)NS(=O)(=O)c1ccc(N)cc1
not listed: [9] | [15] | [16] | [20]
inactive: all other assays above

CCC12COCN1COC2
not listed: [15] | [16] | [20]
inactive: all other assays above

O=c1n(Cl)c(=O)n(Cl)c(=O)n1Cl
not listed: [9] | [20]
inactive: all other assays above

O=NN1CCCCCCC1
not listed: [9] | [15] | [20]
inactive: all other assays above

Nc1c(Cl)c(Cl)nc(C(=O)O)c1Cl
not listed: [14] | [15] | [20]
inactive: all other assays above

CC(C)=C[C@@H]1[C@@H](C(=O)OCc2coc(Cc3ccccc3)c2)C1(C)C
not listed: [6] | [9] | [15] | [16] | [20]
inactive: all other assays above

Cc1ccccc1O
not listed: [9] | [20]
inactive: all other assays above

NCCc1ccc(O)cc1
21.5 µM (active) and inactive: [11]
60.6 µM (active) and inactive: [2]
not listed: [9] | [15] | [20]
inactive: all other assays above

CCCCN(CCCC)SN(C)C(=O)Oc1cccc2c1OC(C)(C)C2
active: [19] 69.7 µM
not listed: [6] | [15] | [16] | [20]
inactive: all other assays above

CON(C)C(=O)Nc1ccc(Cl)c(Cl)c1
not listed: [9] | [11] | [15] | [19] | [20]
inactive: all other assays above

O=S(=O)(c1ccc(Cl)cc1)c1cc(Cl)c(Cl)cc1Cl
active: [6] 61.1 µM | [19] 54.4 µM and 68.6 µM
not listed: [9] | [11] | [20]
inactive: all other assays above

O=NN1CCCC1
20.2 µM (active) and inactive: [2]
not listed: [9] | [10] | [15] | [16] | [20]
inactive: all other assays above

CN(N=O)c1ccccc1
not listed: [9] | [15] | [20]
inactive: all other assays above

Cn1cc(-c2ccccc2)c(=O)c(-c2cccc(C(F)(F)F)c2)c1
active: [2] 59.6 µM
not listed: [7] | [15] | [19] | [20]
inactive: all other assays above
